Laboratory results reported in PubChem BioAssay (NCATS).
Values joined by “and” are separate entries in the source; they are usually repeats but may differ in a detail not shown here. Equal entries are not always repeated. Records with an inconclusive call do not appear. Where a call stands in place of a potency, no number is given. Active and inactive are the calls of the source. Unless noted, calls come from the whole dose curve; as a rule, active = well fitted curve in the direction sought with a large enough effect; inconclusive = small, poorly fitted or top-dose-only effect, or another doubt; inactive = no such curve, though single readings can be large; an effect the other way counts as inactive or inconclusive.

Key:
[1] = Cell Viability - LYMP2-025 (AID 976); settings: LYMP2-025 lymphoblastoid cell viability; series mostly up to 92.2 µM
Summary of the method: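 Luminescent ATP readout after 24 hr treatment of a human lymphoblastoid line (LYMP2-025, 2500 cells/well, 37 C). Reagent developed 30 min at room temperature; AC50 fitted with the Hill equation.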

[2] = Cell Viability - LYMP2-002 (AID 977); settings: LYMP2-002 lymphoblastoid cell viability, qHTS; series mostly up to 92.2 µM;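 note: compound exposure lasted 24 h at 37 °C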
Summary of the method: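 Human lymphoblastoid cells (2500/well) in complete medium were preincubated 5 hr at 37 C, then exposed to compounds for 24 hr at 37 C. Intracellular ATP was read by CellTiter-Glo luminescence; AC50 came from Hill-equation concentration-response fits.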

[3] = Cell Viability - LYMP2-006 (AID 978); settings: LYMP2-006 lymphoblastoid cell viability, qHTS; series mostly up to 92.2 µM; note: nearly all actives have a fitted effect of over 60% in size
Summary of the method: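 Human lymphoblastoid cells (LYMP2-006), 2500/well in complete medium, were treated with compound for 24 hr at 37 C. Cellular ATP was read by CellTiter-Glo luminescence after 30 min, and AC50 values came from Hill-equation fits of concentration-response data.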

[4] = Cell Viability - LYMP2-007 (AID 979); settings: LYMP2-007 lymphoblastoid cell viability; series mostly up to 92.2 µM;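 note: cells exposed to compound for 24 h before reading; nearly all actives have a fitted effect of over 60% in size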
Summary of the method: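 Measured via luciferase-based ATP quantitation: lymphoblastoid cells, 24 hr compound exposure at 37 C, AC50 from Hill fits.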

[5] = Cell Viability - LYMP2-008 (AID 980); settings: LYMP2-008 lymphoblastoid cell viability, qHTS; series mostly up to 92.2 µM; note: nearly all actives have a fitted effect of over 60% in size
Summary of the method: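 Measured: ATP-dependent luminescence, proportional to viable cell number, in human lymphoblastoid cells treated 24 hr with compound in complete culture medium. Values are AC50s from Hill-equation modelling of qHTS titrations.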

[6] = Cell Viability - LYMP2-010 (AID 981); settings: LYMP2-010 lymphoblastoid cell viability, qHTS; series mostly up to 92.2 µM; note: nearly all actives have a fitted effect of over 55% in size
Summary of the method: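 This 24 hr viability screen uses LYMP2-010 lymphoblastoid cells, quantifies ATP via luciferase luminescence, and derives AC50 from Hill fits of qHTS concentration-response data.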

[7] = Cell Viability - LYMP2-012 (AID 982); settings: LYMP2-012 lymphoblastoid cell viability qHTS; series mostly up to 92.2 µM;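 note: cellular ATP by luciferase luminescence where a drop means cytotoxicity; cells exposed to compound for one day before reading; nearly all actives have a fitted effect of over 55% in size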
[8] = Cell Viability - LYMP2-014 (AID 983); settings: LYMP2-014 lymphoblastoid cells, viability qHTS; series mostly up to 92.2 µM; note: nearly all actives have a fitted effect of over 50% in size
Summary of the method: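 Quantitative HTS in lymphoblastoid cells: 24 hr compound exposure, then CellTiter-Glo ATP luminescence. Positive control was tetraoctylammonium bromide, 6.4pM to 92 uM.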

[9] = Cell Viability - LYMP2-018 (AID 985); settings: LYMP2-018 lymphoblastoid cells, viability (qHTS); series mostly up to 92.2 µM; note: nearly all actives have a fitted effect of over 50% in size
Summary of the method: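 In this qHTS viability assay, cells are treated for 24 hr and cellular ATP is quantified by luciferase-based luminescence, with tetraoctylammonium bromide as positive control.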

[10] = Cell Viability - LYMP2-020 (AID 986); settings: series mostly up to 92.2 µM; note: nearly all actives have a fitted effect of over 55% in size
Summary of the method: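 Cells at 2500 per well receive a 24 hr compound exposure at 37 C. Viability is measured as ATP-dependent luciferase luminescence, with AC50 modeled from qHTS concentration-response curves.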

[11] = Cell Viability - LYMP2-022 (AID 987); settings: LYMP2-022 lymphoblastoid cell viability; series mostly up to 92.2 µM; note: nearly all actives have a fitted effect of over 55% in size
Summary of the method: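 In this qHTS cytotoxicity screen, compound titrations were incubated 24 hr at 37 C with human lymphoblastoid cells in complete medium. Luciferase-based ATP luminescence provided the viability signal.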

[12] = Cell Viability - LYMP2-024 (AID 988); settings: LYMP2-024 lymphoblastoid cell viability; series mostly up to 92.2 µM; note: nearly all actives have a fitted effect of over 60% in size
Summary of the method: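 Cells at 2500 per well received compound for 24 hr after a 5 hr settling period. Viability was scored by CellTiter-Glo luminescence, with AC50 from Hill fits.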

[13] = Cell Viability - LYMP2-026 (AID 989); settings: LYMP2-026 lymphoblastoid cell viability, qHTS; series mostly up to 92.2 µM; note: nearly all actives have a fitted effect of over 50% in size
Summary of the method: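 Acute toxicity screen in complete culture medium, with 24 hr compound exposure at 37 C. Viability read as cellular ATP via luciferase reaction, with tetraoctylammonium bromide (6.4pM to 92 uM) as positive control.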

[14] = Cell Viability - LYMP1-002 - Assay at 24 hr (AID 993); settings: LYMP1-002 lymphoblastoid cells viability; series mostly up to 92.2 µM
Summary of the method: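 Viability was judged from intracellular ATP using a luciferase read-out, following a 24-hour compound incubation at 37 C of lymphoblastoid cells seeded at 2500 per well. Concentration-response data were fitted to the Hill equation for AC50.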

[15] = qHTS Assay for Lipid Storage Modulators (AID 1519; calls by dose curve); settings: Drosophila S3 cells, BODIPY lipid droplet/cell ratio, laser cytometry, cells loaded with oleic acid
Summary of the method: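 Cells seeded at 5,000 per well were treated with compounds over a concentration series and loaded with oleic acid (400 uM, as added). Lipid droplet fluorescence (488 nm excitation, 500-530 nm channel) was read by laser-scanning cytometry and normalized to 20 uM Triacsin C.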

[16] = target: DNA repair nuclease/redox regulator APEX1 (Homo sapiens) (UniProt P27695); assay: qHTS Validation Assay for Inhibitors of the Human Apurinic/apyrimidinic Endonuclease 1 (APE1) (AID 1705;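 note: TAMRA fluorescence gain over two minutes as APE1 cuts a quenched THF abasic duplex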); settings: purified APE1 endonuclease activity, fluorescence, titration; series mostly up to 57.1 µM
Summary of the method: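 Fluorogenic double-stranded THF abasic-site substrate (5'-TAMRA/3'-BHQ-2), 50 nM final. Enzyme preincubated with compound 15 min at room temperature, then substrate added. Kinetic fluorescence (ex 525/em 598 nm) read three times at 60 s intervals; activity taken as third-minus-first read difference.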

[17] = Cell Viability - LYMP1-002 - Assay at 40 hr (AID 994); settings: LYMP1-002 lymphoblastoid cell viability; series mostly up to 92.2 µM; note: nearly all actives have a fitted effect of over 60% in size
Summary of the method: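 Concentration-dependent ATP loss after 40 hr treatment at 37 C defined toxicity; AC50 values were obtained by fitting the standard Hill equation.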

[18] = measured here: cell count channel max response
[19] = measured here: lipid channel max response

DNA repair nuclease/redox regulator APEX1 (Homo sapiens), sequence (P27695 whole entry, looked up): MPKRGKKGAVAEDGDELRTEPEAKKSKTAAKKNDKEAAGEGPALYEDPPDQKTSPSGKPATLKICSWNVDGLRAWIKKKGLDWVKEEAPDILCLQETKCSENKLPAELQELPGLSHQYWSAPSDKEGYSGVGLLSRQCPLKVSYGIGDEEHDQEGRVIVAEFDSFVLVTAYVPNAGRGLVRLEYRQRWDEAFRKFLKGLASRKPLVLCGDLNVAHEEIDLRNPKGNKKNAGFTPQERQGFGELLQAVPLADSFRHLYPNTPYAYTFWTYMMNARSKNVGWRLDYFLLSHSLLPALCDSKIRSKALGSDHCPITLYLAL

| SMILES | outcome [1] | outcome [2] | Potency [3] | Potency [4] | Potency [5] | Potency [6] | Potency [7] | Potency [8] | Potency [9] | Potency [10] | Potency [11] | Potency [12] | outcome [13] | Potency [14] | activity change, negative = inhibition ([15]; at 57.5 µM (top of the series)) | max response [15, 18] | max response [15, 19] | outcome [16] | Potency [17] | activity change, negative = inhibition ([15]; at 25.7 µM (top of the series)) |
| --- | --- | --- | --- | --- | --- | --- | --- | --- | --- | --- | --- | --- | --- | --- | --- | --- | --- | --- | --- | --- |
| Oc1ccc(/C=C/c2cc(O)cc(O)c2)cc1 | inactive | inactive | inactive | inactive | inactive | inactive | inactive | inactive | inactive | inactive | inactive | inactive | inactive | inactive | 25.3% (inactive) | -23.2% | 2.31% | inactive |  |  |
| C=CC(C)(O)CC/C=C(\C)CCC=C(C)C (stereo not given) |  |  |  |  |  |  |  |  |  |  |  |  |  |  | 0.625% (inactive) | 5.67% | 8.64% |  |  |  |
| Nc1ccc(N=Nc2ccccc2)c(N)n1 | inactive | inactive | inactive | inactive | inactive | inactive | inactive | inactive | inactive | inactive | inactive | inactive | inactive | inactive | 17.8% (inactive) | -20.4% and -3.25% | -21.4% and 16.6% |  | inactive | -0.0516% (inactive) |
